# Measured values taken from PubChem BioAssay (NCI).
# About 83,000 compounds went through this panel and 20% of them were active in at least one assay; those are over-represented in the sample as a whole.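 Treatment: one concentration, 48 hours, 96-well format. Scoring: percent growth, with anything below 10 considered active.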 Unmarked numbers belong to inactive results. Calls of active or inactive are those of the source.
# Test system: HOP-92 NSCLC
# Assay: NCI-60 one-dose screen, 48 h (100 = growth as untreated, 0 = no growth, -100 = all killed)
# Conditions: 10 µM unless noted
row,Compound,growth
1,C=C1C(=O)O[C@H]2[C@H]1CC/C(COC(=O)C(=O)c1c[nH]c3ccccc13)=C\CC[C@@]1(C)O[C@@H]21,-74.3% (active)
2,S=C(c1ccc2c(c1)OCO2)N1CCN(c2ccccc2Cl)CC1,67.3%
3,CC(C)(C)CC(C)(C)Nc1c(-c2ccncc2)nc2cnccn12,87.1%
4,COCCN(C(=O)c1ccc(F)cc1F)c1c(N)n(Cc2ccccc2)c(=O)[nH]c1=O,59.3%
5,Cc1ccc(N(C(=O)CCc2c[nH]c3ccccc23)[C@H](C(=O)Nc2ccc(Cl)cc2)c2cccc([N+](=O)[O-])c2)cc1,75.9%
6,COC(=O)c1c2c(c(C)[n+]([O-])c1C)C(=O)C(NCc1ccc(F)cc1)=CC2=O,42.5%
7,COc1ccc(Cl)cc1NC(=O)C(Br)C(Br)C(=O)O (configuration not stated),53.5%
8,O=C1Nc2ccccc2/C1=C/c1cn(C(=O)c2c(Cl)cccc2Cl)c2ccccc12,49.1%
9,COC(=O)/C=C1\S/C(=N\NS(=O)(=O)c2ccc(C)cc2)N(c2ccccc2)C1=O,91.4%
10,CCCCCCCC/C=C\CCCCCCCCOc1ccccc1CC(=O)NCC[N+](C)(C)C,61.3%
11,NC(=S)Nc1cccc(O)c1,98.9%
12,CCCCCS(=O)(=O)Nc1ccc(C(=O)O)cc1,105%
13,CCCCCCCCCOc1c(OC)cc(C2CC(=O)Nc3c2c(C)nn3-c2nc3ccccc3[nH]2)cc1OC (configuration not stated),-23.4% (active)
14,C=C1C(=O)O[C@H]2[C@H]1CC/C(CNC(=O)/C=C/c1ccc(Cl)cc1Cl)=C\CC[C@@]1(C)O[C@@H]21,-50.8% (active)
15,NNC(=O)c1nc(N)n(-c2ccc(S(N)(=O)=O)cc2)n1,74.2%
16,C(=N\Nc1ncc(-c2cc3cc4c(cc3o2)OCO4)s1)/c1ccco1,63.2%
17,O=C(/C=C/c1cccc(O)c1)c1cccc(-n2cc(-c3ccc4ccccc4c3)[nH]c2=O)c1,42.6%
18,COc1cc(Cn2ncc3ccc(NC(=O)c4cc5ccccc5oc4=N)cc32)cc(OC)c1OC,71.9%
19,O=C(CC(SCc1ccccc1)c1ccccc1)c1ccccc1 (configuration not stated),80.1%

row,Compound,growth
1,CCOc1ccccc1-c1cc(-c2cccs2)c(C#N)c(=O)[nH]1,64.7%
2,N#CC1=C(NC=O)Oc2c(ccc3ccccc23)C1c1ccccc1 (configuration not stated),42.6%
3,COc1cc(C2CC(c3cc(OC)c(OCCCOc4ccc(-n5c(/C=C/c6ccccc6)nc6ccccc6c5=O)cc4)c(OC)c3)=NO2)cc(OC)c1OC (configuration not stated),42.5%
4,O=C1Nc2ccc(F)cc2C12Nc1cc(Cl)ccc1S2 (configuration not stated),-5.66% (active)
5,CCN(CC)CCN1C(=O)c2c(c(C)c3c(oc4cc(O)ccc43)c2C)C1=O,72.1%
6,O=C(O)c1ccc2c(c1Cl)C(=O)c1ccccc1C2=O,109%
7,CN(c1ccccc1)c1ccc2c(c1)OCCC21CC1Nc1cnccc1C(=O)O (configuration not stated),101%
8,CC1O[C@@H](OC2[C@H](OC(=O)/C=C/c3ccc(O)c(O)c3)C(COC3O[C@H](C)C(O)C(O)[C@@H]3O)O[C@@H](OCCc3ccc(O)c(O)c3)[C@H]2O)[C@@H](O)C(O)[C@H]1O (some centres not stated),102%
9,O=C(CSc1nnc(-c2ccc(NC(=O)c3cccnc3)cc2)o1)Nc1cccc(Br)c1,88.7%
10,CCN1C(=O)N(CC)C2Nn3c(s/c(=C\c4ccc(Cl)cc4Cl)c3=O)=NC21 (configuration not stated),68.3%
11,COc1ccc(/C=N/C2=C(C#N)C(c3ccc(OC)cc3)c3ccc4ccccc4c3O2)cc1 (configuration not stated),70.3%
12,CCOC(=O)C/C(C)=N\NC(=O)c1ccncc1,-2.59% (active)
13,COC(=O)[C@H](CSC)N(C)C(=O)[C@@H]1CSSC[C@@H](NC(=O)c2nc3ccccc3cc2O)C(=O)NCC(=O)N1C,132%
14,COc1ccc2[nH]c(O)c(C(=Nc3ccc(N(C)C(=O)CN4CCN(C)CC4)cc3)c3ccccc3)c2c1,12.7%
15,O=[N+]([O-])c1ccc(N2c3ccncc3Sc3ccncc32)cc1,80.2%
16,COc1ccc(CNC(=O)C(O)C(Cc2ccccc2)NC(=O)c2[nH]c3ccccc3c(=O)c2C)cc1OC (configuration not stated),110%
17,N#C/C(=C/C=C/c1cccc(Cl)c1)S(=O)c1ccccc1 (configuration not stated),-60.9% (active)
18,COC(=O)[C@]12CC[C@@H](C)[C@H](C)[C@@H]1C1=CC[C@@H]3[C@@]4(C)C(C=O)=C[C@@](C)(COC(C)=O)C4=CC[C@@]3(C)[C@]1(C)CC2,-9.34% (active)
